# The list is not random: actives were taken first. Their share in the collection is about 2.4%.
# L3MBTL1 block – inhibitors of human L3MBTL1; Q9Y468; AlphaScreen L3MBTL1–H3K9me1 peptide binding; Potency, µM (doses to about 57.1 µM), most hits filed as inhibitors; 230,000 tested, 0.66% active; AID 485360; also: nearly all actives have a fitted effect of over 60% in size
#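 Read-out is AlphaScreen signal from streptavidin donor and nickel chelate acceptor beads (10 ug/mL final each) bridging L3MBTL1 (50 nM) and biotinylated K9-monomethylated H3(1-15) peptide (75 nM), after 30 min compound exposure at room temperature.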
# Pol beta inh – blocks human DNA polymerase beta activity. Pol beta primer extension/strand displacement, fluorescence kinetic. 340,000 tested, 1.3% active. P06746. Potency, µM (highest dose often 114 µM), hits mostly inhibitors
#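 Reaction started by 50 nM substrate onto compound-treated Pol beta (10 nM, 15 min preincubation, room temperature); plates read at 0 min and 10 min. Normalized concentration-effect data fitted by four-parameter Hill equation.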
# POLI inh – inhibitors of human DNA polymerase iota | Q9UNA4 | Pol iota fluorescent replication assay, 10 min | Potency, µM (top dose mostly 115 µM), actives largely listed as inhibitors | 390,000 tested, 1% active | AID 588590
#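 Pol iota at 10 nM preincubated 15 min with compounds at room temperature; reaction started with fluorescent substrate, 50 nM final. Fluorescence read kinetically at 0 and 10 min; buffer-only wells as negative control.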
# Pol kappa inh – inhibitors of human DNA polymerase kappa; purified Pol kappa, fluorescent DNA synthesis assay, 10 min; Potency, µM (top dose mostly 107 µM), actives largely listed as inhibitors; 400,000 tested, 0.53% active
# Target sequence (Q9UBT6 whole entry, looked up): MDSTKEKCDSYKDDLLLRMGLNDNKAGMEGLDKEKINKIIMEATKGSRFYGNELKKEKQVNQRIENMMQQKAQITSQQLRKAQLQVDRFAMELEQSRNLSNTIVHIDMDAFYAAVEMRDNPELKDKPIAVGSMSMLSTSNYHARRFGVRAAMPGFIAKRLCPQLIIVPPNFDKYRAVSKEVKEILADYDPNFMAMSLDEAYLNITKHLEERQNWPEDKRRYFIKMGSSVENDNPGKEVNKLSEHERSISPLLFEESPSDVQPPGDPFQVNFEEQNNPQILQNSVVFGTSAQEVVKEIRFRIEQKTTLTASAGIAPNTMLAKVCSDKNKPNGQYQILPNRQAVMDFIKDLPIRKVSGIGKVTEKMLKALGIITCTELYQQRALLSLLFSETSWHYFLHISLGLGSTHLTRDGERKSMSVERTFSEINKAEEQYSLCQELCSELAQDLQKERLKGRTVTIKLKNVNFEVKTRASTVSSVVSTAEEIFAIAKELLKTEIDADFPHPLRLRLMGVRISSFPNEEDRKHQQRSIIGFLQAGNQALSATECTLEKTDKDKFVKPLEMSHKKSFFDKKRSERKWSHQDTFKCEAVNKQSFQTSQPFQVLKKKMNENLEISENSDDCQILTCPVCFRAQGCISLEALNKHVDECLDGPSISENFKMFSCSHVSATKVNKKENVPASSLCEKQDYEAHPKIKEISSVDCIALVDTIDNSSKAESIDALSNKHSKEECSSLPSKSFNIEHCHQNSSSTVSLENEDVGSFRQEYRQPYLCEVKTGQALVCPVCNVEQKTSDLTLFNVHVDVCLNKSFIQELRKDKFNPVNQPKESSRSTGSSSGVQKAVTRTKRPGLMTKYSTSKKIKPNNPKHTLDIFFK
#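 Kinetic fluorescence readout at 0 and 10 min followed reaction start with substrate at 50 nM final. Beforehand, enzyme (10 nM Pol kappa) stood 15 min with compound at room temperature; buffer-only wells were negative controls.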
# POLH inh – inhibitors of human DNA polymerase eta; Q9Y253; 390,000 tested, 1.2% active; recombinant Pol eta, fluorescent DNA replication assay; Potency, µM (titrated, usually from 114 µM), most hits filed as inhibitors
#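 Pol eta at 10 nM preincubated with compounds 15 min at room temperature; reaction started with fluorescent substrate (50 nM final) and read kinetically at 0 and 10 min.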
# Numbers stand for hits; . = inactive; ? = inconclusive; / = not tested or not shown; ! = not active in a repeat; [ ] = dose if it differs, or a comment. Calls follow the shape of the dose curve; as a rule, active = well fitted curve in the direction sought with a large enough effect; inconclusive = small, poorly fitted or top-dose-only effect, or another doubt; inactive = no such curve, though single readings can be large; an effect the other way counts as inactive or inconclusive.
SMILES,L3MBTL1 block,Pol beta inh,POLI inh,Pol kappa inh,POLH inh
COc1cc(/C=C/C(=O)c2ccc3c(c2)OCO3)cc(Cl)c1O,/,40µM,20µM,?,40µM
CCOC(=O)c1cnn2c(N)c(C#N)cnc12,.,.,.,.,.
O=c1cc(-c2ccccc2)oc2cc(O)cc(O)c12,/,/,.,.,.
O=C1CN(C(=O)C2CCCCC2)C(c2ccccc2)c2cc(F)ccc2N1 (configuration not stated),/,.,.,.,.
Cc1ccc(CN(C(=O)c2ccc(F)cc2)c2ccccn2)o1,/,.,.,.,.
O=C(N/N=C/c1cc(Cl)cc([N+](=O)[O-])c1O)c1cc(-c2ccccn2)nc2ccccc12,/,.,.,.,79.4µM
CCCCCCCCCCCCCCCC(=O)N[C@@H](COP(=O)(O)O)C(=O)O,/,/,/,27µM!,/
C=CCOc1cccc(C2/C(=C(/O)c3ccc4c(c3)CC(C)O4)C(=O)C(=O)N2CCN2CCOCC2)c1 (configuration not stated),/,.,89µM,.,.
CCc1ccc(NC(=O)CS(=O)CC(=O)Nc2ccc(F)cc2F)cc1 (configuration not stated),.,40µM,?,.,.
O=C(Nc1ccc(Br)cn1)c1cccc(-c2cc3ccccc3oc2=O)c1,.,?,.,.,?
O=C(O)c1ccc(/C=C/C(=O)c2ccc3c(c2)OCCCO3)cc1,/,.,?,.,22µM
CCCCN(CC)C(=O)c1cc2c(=O)n3ccccc3nc2n1C,/,45µM,.,.,.
COc1cccc(Cn2c(=O)c(CCc3ccccc3)nc3cnc(N4CCOCC4)nc32)c1,/,/,/,.,/
Cc1cc(C)n(C(CC(=O)N2CCc3ccccc3C2)C(=O)O)n1 (configuration not stated),?,?,79.4µM,?,.
COc1cccc(NS(=O)(=O)c2ccc3c(c2)CCCN3C(C)=O)c1,/,79.4µM,.,.,.
C[C@H]1c2cccc(O)c2C(O)=C2C(=O)[C@]3(O)C(O)=C(C(N)=O)C(=O)C(N(C)C)[C@@H]3[C@@H](O)C21 (some centres not stated),/,.,.,/,.
O=c1ccn(C2OC(COP(=O)(O)OC3C(CO)OC(n4ccc(=O)[nH]c4=O)C3O)C(O)C2O)c(=O)[nH]1 (configuration not stated),/,/,/,.[19.4 µM],/
O=C(CN1C(=O)CC(c2ccco2)Sc2ccccc21)Nc1ccccc1F (configuration not stated),.,.,45µM,.,?
COc1cc(/C=C2/SC(=O)NC2=O)ccc1Oc1ccc([N+](=O)[O-])cc1[N+](=O)[O-],/,.,?,.,50µM
CCS(=O)(=O)c1nn2c(N)c(/C=C3/C=CC(=O)C(OC)=C3)c(=O)nc2s1,.,.,.,.,?
CCN(c1ccc(NC(=O)CCc2nc3sc4c(c3c(=O)[nH]2)CCCC4)cc1)C(C)C,?,/,?,.,?
COc1ccc(/C=N\NC(=O)c2cc(O)c(O)c(O)c2)cc1COc1ccc(C(=O)OCC(C)C)cc1,/,1.41µM,.,.,?
O=C(NCCc1ccc(F)cc1)c1coc(=O)c(Br)c1,/,.,.,.,.
Cc1ccc(Cl)cc1N1CCN(C(=O)c2sc3nc4n(c(=O)c3c2C)CCC4)CC1,/,.,.,.,.
NCCNCCN,/,/,/,1.06µM,/
SMILES,L3MBTL1 block,Pol beta inh,POLI inh,Pol kappa inh,POLH inh
CC(=O)c1ccc(NC(=O)CSc2ccc(-c3ccco3)nn2)cc1,/,28µM,45µM,.,?
CCOc1cccc(-c2nn3c(-c4ccco4)nnc3s2)c1,.,.,.,.,20µM
CNC(=O)[C@]1(C(F)(F)F)C[C@H](CCC2CCCCC2)CCCO1,/,/,.,.,/
Cc1ccc(Cl)cc1NC1=C/C(=N\S(=O)(=O)c2cccs2)c2ccccc2C1=O,/,.,3.98µM,.,?
COc1ccc(CCNC(=O)C2CCN(Cc3nc(-c4ccc(OC)c(OC)c4)oc3C)CC2)cc1OC,/,.,.,.,.
CCc1ccccc1NC(=O)Cn1c(=O)n(Cc2ccco2)c(=O)c2ccccc21,/,.,.,.,.
O=C(OCc1cc(=O)n2nc(-c3cccs3)sc2n1)c1cccc(Cl)c1,/,40µM,?,.,.
CNC(=O)c1c(NC(=O)c2cc(=O)c3ccccc3o2)sc2c1CCC2,/,.,.,.,.
COc1ccc(CN(Cc2ccccc2)C(=O)c2ccco2)cc1COc1ccc(NC(C)=O)cc1,/,/,.,.,/
CC(=O)c1cccc(NC(=O)CSc2ccc(-c3sc(C)nc3C)nn2)c1,/,79.4µM,.,.,.
N=C1SC(c2ccccc2)C(=O)N1c1ncc(Cc2ccccc2)s1 (configuration not stated),.,50µM,.,.,.
O=C(CCc1ccccc1)N1CCN(c2ccc(F)cc2)CC1,.,.,.,.,.
O=C(NCc1ccc(Cl)cc1)C1CCN(S(=O)(=O)c2cc([N+](=O)[O-])ccc2Cl)CC1,.,.,.,.,.
COc1cc(C(=O)OCC(=O)N2CCCC2=O)cc(OC)c1C,?,/,?,?,31.6µM
O=C(/C=C/c1ccccc1)/C=C/c1ccccc1,.,.,?,.,18µM
N#CN=c1snc(-c2ccccc2)n1-c1ccc(Br)cc1,/,/,.,.,/
C[C@@H]1NC(=O)[C@H](CC(N)=O)NC(=O)c2cc([N+](=O)[O-])cc(I)c2OCC[C@@H](C(=O)NC(CC(=O)O)C(N)=O)NC1=O (some centres not stated),.,.,?,79.4µM,20µM
O=C(O)c1ccccc1-c1ccccc1C(=O)Nc1ccc(F)cc1,/,.,.,.,.
O=S(=O)(Nc1nc2n(n1)C(c1ccc(F)cc1)C=C(c1ccccc1)N2)c1ccc(Cl)cc1 (configuration not stated),/,.,.,.,?
CCc1nc2ccc(C(=O)N3CCN(CC)CC3)cc2nc1CC,/,.,.,.,.
CNC(=O)c1ccc(CN(C)C(=O)c2cccc(S(=O)(=O)N3CCc4ccccc4C3)c2)cc1,/,/,/,/,.
CCOC(=O)c1sc2ncn(CC(=O)Nc3cc(C)cc(C)c3)c(=O)c2c1C,/,.,.,.,.
O=C(/C=C/c1ccccc1)c1ccccc1,.,.,22µM,.,?
CCOC(=O)C1Nc2ccc(Br)cc2C2C=CCC12 (configuration not stated),.,?,45µM,?,79µM
CCN(CC)c1nc(N)c2c(N)n(-c3ccccc3C)c(=S)c(C#N)c2c1C#N,/,.,?,?,45µM
SMILES,L3MBTL1 block,Pol beta inh,POLI inh,Pol kappa inh,POLH inh
O=S(=O)(c1ccccc1S(=O)(=O)N1CCCCC1)N1CCCCC1,.,.,?,.,.
COc1ccc(CNC(=O)CSc2ncc(S(=O)(=O)c3ccc(Br)cc3)c(=O)[nH]2)cc1,/,.,.,.,.
CSc1ccc(CCNC(=O)C2CCN(c3ncnc4c3nc3n4CCCCC3)CC2)cc1,/,.,.,.,.
COc1cn(CC(=O)Nc2cccc(C)c2)c(CN2CCCCC2)cc1=O,/,.,.,.,.
C/C(=N\NC(=O)c1cc(C)nc2ccccc12)c1ccccn1,28.2µM,/,.,.,.
O=C(CCc1nc2sc3c(c2c(=O)[nH]1)CCCC3)Nc1ccccc1Cl,?,/,45µM,?,?
Cc1nc2cccnc2n1-c1cccc(C(=O)N2CCN(c3ccc(Cl)cc3)CC2)c1,/,.,.,.,.
